Shown are actives, neighbours in structure and some others; about 5.7% of the full set was active somewhere.
JMJD2A Tudor inh: inhibitors of human JMJD2A Tudor domain; Potency, µM (doses to about 114 µM), without a hit: at the top dose activity change, negative = inhibition, usual class: inhibitors; AID 504339; 390,000 compounds, 4.4% hits; AlphaScreen JMJD2A-Tudor / H3K4me3 peptide binding; further: potency means the concentration at half of the fitted maximal effect; on the % scale 0 is the no-effect control and ±100 the full control effect; nearly all actives have a fitted effect of over 50% in size
Target sequence (O75164 whole entry, looked up, the tested form may be a part): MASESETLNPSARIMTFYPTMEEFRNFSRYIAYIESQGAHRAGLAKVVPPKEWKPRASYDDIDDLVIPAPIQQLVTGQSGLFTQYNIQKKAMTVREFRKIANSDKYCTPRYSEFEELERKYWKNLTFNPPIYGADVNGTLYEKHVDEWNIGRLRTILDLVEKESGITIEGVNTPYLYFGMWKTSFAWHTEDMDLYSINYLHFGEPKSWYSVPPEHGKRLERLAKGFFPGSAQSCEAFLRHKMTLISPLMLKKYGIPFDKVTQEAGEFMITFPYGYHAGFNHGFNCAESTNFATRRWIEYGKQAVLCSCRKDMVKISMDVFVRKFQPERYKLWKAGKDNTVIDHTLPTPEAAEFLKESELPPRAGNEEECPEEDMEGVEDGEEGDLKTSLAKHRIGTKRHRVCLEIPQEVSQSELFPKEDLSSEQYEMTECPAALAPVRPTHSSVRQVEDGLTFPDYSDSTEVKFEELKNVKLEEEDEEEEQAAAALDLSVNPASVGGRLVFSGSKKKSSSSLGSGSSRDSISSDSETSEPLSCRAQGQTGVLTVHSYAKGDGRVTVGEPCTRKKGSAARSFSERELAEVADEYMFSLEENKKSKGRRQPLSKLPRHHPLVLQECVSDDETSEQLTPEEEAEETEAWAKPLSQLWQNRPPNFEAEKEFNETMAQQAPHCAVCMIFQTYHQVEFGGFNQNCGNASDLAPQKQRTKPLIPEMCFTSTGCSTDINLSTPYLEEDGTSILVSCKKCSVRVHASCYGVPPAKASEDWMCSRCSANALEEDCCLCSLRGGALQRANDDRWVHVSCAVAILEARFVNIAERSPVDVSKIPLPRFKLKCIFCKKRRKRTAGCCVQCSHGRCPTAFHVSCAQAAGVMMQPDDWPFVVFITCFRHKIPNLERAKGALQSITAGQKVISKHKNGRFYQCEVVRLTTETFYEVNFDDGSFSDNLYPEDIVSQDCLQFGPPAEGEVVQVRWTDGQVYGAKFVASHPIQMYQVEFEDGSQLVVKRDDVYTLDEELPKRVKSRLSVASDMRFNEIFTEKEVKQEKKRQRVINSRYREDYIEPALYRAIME
BAZ2B inh: blocks human BAZ2B. Q9UIF8. AlphaScreen BAZ2B-H3K14Ac peptide displacement. Potency, µM (top dose mostly 114 µM), for the others: at the highest dose activity change, negative = inhibition, actives largely listed as inhibitors. 360,000 compounds, 4.4% hits. AID 504333; further: potency means the concentration at half of the fitted maximal effect; on the % scale 0 is the no-effect control and ±100 the full control effect; nearly all actives have a fitted effect of over 60% in size
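BAZ2B 50 nM plus b-H3(5-23)K14Ac 50 nM, PBS pH 7.4/0.01% Tween-20, 30 min RT; compound added (max 110 uM), 30 min RT; streptavidin donor/Ni-chelate acceptor beads 10 ug/mL final, 20 min dark; AlphaScreen read.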
KDM4E inh: inhibitors of human JMJD2E histone demethylase; JMJD2E catalytic domain, FDH-coupled NADH fluorescence (FDH is formaldehyde dehydrogenase); Potency, µM (titrated, usually from 57.1 µM), inactives show top-dose activity change, negative = inhibition, most hits filed as inhibitors; 230,000 compounds, 1.6% hits; AID 2147; active means well fitted inhibition curve with a large enough effect, not every such curve was filed as active; inconclusive means small, poorly fitted or top-dose-only effect, or another doubt; inactive means no such curve, though single readings can be large or run the other way;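 further: potency means the concentration at half of the fitted maximal effect; 0% = wells with enzyme and -100% = buffer wells without enzyme; nearly all actives have a fitted effect of over 50% in size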
PI5P4K alpha inh: blocks human PI5P4K alpha kinase activity; P48426; PI5P4Kalpha enzyme, ADP-Glo luminescence, 60 min; stronger effect = lower value; max response, %; 330,000 compounds, 1.2% hits; active means max response of -50% or lower; inconclusive means between -30% and -50%; inactive means -30% or higher; further: value at the top dose of about 77 µM; on the % scale 0 is the no-effect control and ±100 the full control effect
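Single end-point luminescence (ADP-Glo) quantified ADP from PI5P4Kalpha turnover; ATP 5 microM final, 1 h at RT, 0.1% CHAPS and 0.28 mM EGTA in HEPES pH 7.4.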
L3MBTL1 inh: inhibitors of human L3MBTL1. 230,000 compounds, 0.66% hits. Potency, µM (series often up to 57.1 µM), for the others: top-dose activity, negative = inhibition, hits mostly inhibitors. AlphaScreen L3MBTL1–H3K9me1 peptide binding; further: potency means the concentration at half of the fitted maximal effect; on the % scale 0 is the no-effect control and ±100 the full control effect; nearly all actives have a fitted effect of over 60% in size
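Displacement of a biotinylated histone H3(1-15) peptide monomethylated at Lys9 (75 nM) from L3MBTL1 (50 nM) was measured by AlphaScreen after a 30 min room-temperature compound incubation; cefsulodin titration served as intraplate control.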
HP1b binding inh: inhibitors of HP1-beta chromodomain binding to methylated histone tails. AlphaScreen HP1-beta / biotin-H3K9me3 peptide binding. Potency, µM (highest dose often 114 µM), for the others: at the top dose activity change, negative = inhibition, hits mostly inhibitors. P83916. AID 540317. 390,000 compounds, 0.56% hits; further: potency means the concentration at half of the fitted maximal effect; nearly all actives have a fitted effect of over 70% in size
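AlphaScreen: HP1-beta (50 nM) preformed 30 min with biotin-H3(1-18)K9me3 peptide (50 nM) in PBS pH 7.4, 0.01% Tween-20. Compound added for 30 min at RT, then streptavidin donor/nickel chelate acceptor beads (10 ug/mL) for 30 min.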
Active calls of the source: *; ! = not confirmed by another sample; [ ] = remark or other dose. Unless noted, the call rests on the fitted dose curve; in most records, active means well fitted inhibition curve with a large enough effect; inconclusive means small, poorly fitted or top-dose-only effect; inactive means no such curve, though single readings can be large or run the other way.

How did C=CCOc1ccccc1CN1CCCC(CCC(=O)N(C)CCc2ccccn2)C1 (configuration not stated) do in these assays?
JMJD2A Tudor inh: -25.2%; BAZ2B inh: 0.4%; KDM4E inh: 3.7%; PI5P4K alpha inh: 2.9; L3MBTL1 inh: -5.8%; HP1b binding inh: 37.8%

How did ClCCn1c(CCl)nc2ccc(Cl)cc21 do in these assays?
PI5P4K alpha inh: 0.7

What do the screens show for `CS(=O)(=O)N1CCc2cc(C(=O)Nc3cccc(F)c3)ccc21`?
JMJD2A Tudor inh: -26.1%; BAZ2B inh: 0.8%; HP1b binding inh: 0.9%

What do the screens show for `CC(=O)C1=NN(c2ccccc2)C(c2ccc3c(c2)OCO3)N1c1ccc(N2CCOCC2)cc1` (configuration not stated)?
JMJD2A Tudor inh: inconclusive; BAZ2B inh: 28.2µM*; KDM4E inh: -26.4%; PI5P4K alpha inh: 4.3; L3MBTL1 inh: inconclusive; HP1b binding inh: inconclusive

How did CCCCCN1C(C(=O)c2ccccc2)=C(NC(=O)c2ccc(OC)c(OC)c2)c2ccccc2S1(=O)=O do in these assays?
JMJD2A Tudor inh: -26.8%; BAZ2B inh: -18.2%; HP1b binding inh: 14.4%

What do the screens show for `Cc1nnn(-c2nonc2N)c1C(=O)N/N=C/c1ccccc1O`?
JMJD2A Tudor inh: -16.0%; BAZ2B inh: -8.9%; KDM4E inh: 12.6µM*; PI5P4K alpha inh: -13.3; L3MBTL1 inh: 0.6%; HP1b binding inh: 36.4%

Results for COc1ccccc1NC(=O)c1ccccc1NC(=O)c1ccccc1 ?
JMJD2A Tudor inh: 10.8%; BAZ2B inh: -2.6%; HP1b binding inh: 39.8%

How did CCn1nc(C)cc1-c1n[nH]c(=S)n1N do in these assays?
JMJD2A Tudor inh: 8.91µM*; BAZ2B inh: inconclusive; KDM4E inh: -2.7%; PI5P4K alpha inh: 3.3; HP1b binding inh: inconclusive

How did Cc1ccc(/C=N/n2c(-c3ccc(Cl)cc3)n[nH]c2=S)o1 do in these assays?
JMJD2A Tudor inh: inconclusive; BAZ2B inh: -11.3%; KDM4E inh: 3.1%; PI5P4K alpha inh: 5.7; L3MBTL1 inh: -2.6%; HP1b binding inh: 35.1%

Results for CCOC(=O)c1c(NC(=O)COC(=O)CNC(=O)c2ccco2)sc(C)c1C ?
JMJD2A Tudor inh: 39.8µM*; BAZ2B inh: inconclusive; KDM4E inh: 7.2%; PI5P4K alpha inh: -26.4; L3MBTL1 inh: -6.5%; HP1b binding inh: -16.3%

Results for O=C(O)c1c[nH]c2cc(C(F)(F)F)ccc2c1=O ?
JMJD2A Tudor inh: 0.3%; BAZ2B inh: 50.1µM*; KDM4E inh: -30.6%; PI5P4K alpha inh: -1.1; L3MBTL1 inh: -9.3%; HP1b binding inh: 14.0%

How did S=C(NCCCc1cnc[nH]1)NCCCN(CCc1ccc(Cl)cc1)c1ccc(Br)cn1 do in these assays?
JMJD2A Tudor inh: 44.7µM*; HP1b binding inh: inconclusive

How did COc1ccc(C)cc1NC(=O)COC(=O)c1ccc([N+](=O)[O-])o1 do in these assays?
JMJD2A Tudor inh: -40.1%; BAZ2B inh: 9.1%; KDM4E inh: -1.8%; PI5P4K alpha inh: 7.5; HP1b binding inh: 26.8%

How did NC(CCCCCP(=O)(c1ccccc1)c1ccccc1)C(=O)O (configuration not stated) do in these assays?
JMJD2A Tudor inh: 10µM*; BAZ2B inh: -17.8%; KDM4E inh: 7.8%; PI5P4K alpha inh: -20.8; L3MBTL1 inh: 13.3%; HP1b binding inh: -1.0%

How did Cc1[nH]c2ccc(-c3n[nH]c(=S)n3C)cc2c1C do in these assays?
JMJD2A Tudor inh: 4.47µM*; BAZ2B inh: inconclusive; KDM4E inh: inconclusive; L3MBTL1 inh: -8.5%; HP1b binding inh: inconclusive

What do the screens show for `COc1ccc(CN2C(=O)c3cccnc3C2=O)cc1S(=O)(=O)NC1CCCCC1`?
JMJD2A Tudor inh: 21.0%; BAZ2B inh: 79.4µM*; PI5P4K alpha inh: 1.4; HP1b binding inh: 32.0%

Results for CCOc1ccc(CC(=O)NCC(c2cccs2)S(=O)(=O)c2ccc(F)c(C)c2)cc1 (configuration not stated) ?
JMJD2A Tudor inh: -12.6%; BAZ2B inh: -0.9%; HP1b binding inh: 36.6%

Results for COc1ccc(CCNC(=O)CCCCCn2c(=O)[nH]c3cc(OC)c(OC)cc3c2=O)cc1OC ?
JMJD2A Tudor inh: -16.0%; BAZ2B inh: -7.9%; HP1b binding inh: 36.6%

Results for CCN1C(=O)[C@H]2[C@@H](c3ccc(-c4ccc(OC)cc4)c(OC)c3)N[C@@](C)(C(=O)OC)[C@H]2C1=O ?
JMJD2A Tudor inh: -30.0%; BAZ2B inh: -13.3%; PI5P4K alpha inh: 9.5; L3MBTL1 inh: -8.7%; HP1b binding inh: 44.4%

What do the screens show for `Nc1nc(N)nc(-c2ccc(Oc3ccccc3)cc2)n1`?
JMJD2A Tudor inh: -16.9%; BAZ2B inh: -4.7%; KDM4E inh: 5.6%; HP1b binding inh: 3.8%

What do the screens show for `COc1cc(OC)c(/C=N/N2CCN(c3ccccc3OC)CC2)c(OC)c1`?
JMJD2A Tudor inh: inconclusive; BAZ2B inh: inconclusive; PI5P4K alpha inh: 2.5; L3MBTL1 inh: -14.3%; HP1b binding inh: -1.8%

What do the screens show for `Cc1cc2c(s1)c1cnn(Cc3ccc(Cl)cc3)c(=O)c1n2C`?
JMJD2A Tudor inh: 44.7µM*

How did CCc1ccc(NC(=S)Nn2cnnc2)cc1 do in these assays?
JMJD2A Tudor inh: 79.4µM*; BAZ2B inh: -25.7%; KDM4E inh: -26.7%; PI5P4K alpha inh: inconclusive; L3MBTL1 inh: 12.5%; HP1b binding inh: inconclusive

How did O=C(N/N=C/C=C\c1ccco1)c1ccccn1 do in these assays?
JMJD2A Tudor inh: 79.4µM*; BAZ2B inh: 56.2µM*; KDM4E inh: inconclusive; PI5P4K alpha inh: -54.9*; L3MBTL1 inh: 28.2µM*; HP1b binding inh: inconclusive

What do the screens show for `COc1ccc(CCN(C)CCc2ccc(OC)c(OC)c2)cc1OC`?
JMJD2A Tudor inh: -13.7%; KDM4E inh: 3.5%; PI5P4K alpha inh: 4.6; HP1b binding inh: 28.4%

How did COc1cccc(C2C3=C(N=c4s/c(=C\c5cccc(O)c5)c(=O)n42)c2ccccc2CC3)c1OC (configuration not stated) do in these assays?
JMJD2A Tudor inh: inconclusive; BAZ2B inh: -9.5%; KDM4E inh: -20.0%; PI5P4K alpha inh: 10.7; L3MBTL1 inh: -1.9%; HP1b binding inh: inconclusive

How did O=S(=O)(c1cccc2nsnc12)N1CCOCC1 do in these assays?
JMJD2A Tudor inh: 3.2%; BAZ2B inh: -7.9%; KDM4E inh: 6.1%; PI5P4K alpha inh: 3.0; L3MBTL1 inh: -0.6%; HP1b binding inh: 21.8%

Results for COc1ccc(C(=O)COC(=O)c2cccnc2Cl)c(OC)c1 ?
JMJD2A Tudor inh: -29.2%; BAZ2B inh: 50.1µM*; KDM4E inh: -26.9%; PI5P4K alpha inh: -74.5*; HP1b binding inh: 6.0%

What do the screens show for `O=C1N=C(N2CCN(c3ccccc3)CC2)S/C1=C\c1cn[nH]c1-c1ccccc1`?
JMJD2A Tudor inh: -23.4%; BAZ2B inh: -2.8%; KDM4E inh: 18.6%; PI5P4K alpha inh: -51.5*; L3MBTL1 inh: -3.8%; HP1b binding inh: 1.4%

How did Nc1ccc(C#Cc2ccccc2)cc1 do in these assays?
JMJD2A Tudor inh: -6.3%; BAZ2B inh: -5.1%; KDM4E inh: 6.4%; PI5P4K alpha inh: 2.4; L3MBTL1 inh: 4.6%; HP1b binding inh: 6.2%

Bioassay records from PubChem BioAssay.
